Measurements: PubChem BioAssay AID624405 (Broad Institute, 2012)
Among all 1,900 compounds or so, about 250 (13%) were called active. Another 4% or so got no clear call; they are omitted.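 The calls were made as follows: active = fitted curve reaches 40% rescue activity at or below the top valid dose, in every test run; inconclusive = test runs disagree, some active and some inactive; inactive = every run misses the threshold or moves the wrong way.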 Only a sample is shown. Results with a measured potency or affinity are listed apart.

Assay: rescue of simvastatin-induced ATP loss – cell-based, C2C12 myotubes, ATP luminescence, cherry pick, dose response (AID 624405);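 also: myotubes are challenged with simvastatin at 10 µM to lower ATP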
Settings: 48 h, scaled: DMSO wells 0, geranylgeraniol wells 100; series mostly up to 19.5 µM

SMILES | outcome
CCOC(=O)C1=C(C)Nc2ccccc2N=C1NC(=O)c1cccc(S(=O)(=O)N(C)C)c1 | inactive
COc1ccc(C(=O)N2C[C@@H]3[C@H](c4ccccc42)[C@H](CO)N3Cc2ccccc2)cc1 | inactive
COC(=O)C1(C(=O)OC)NOC2C(=O)N(c3ccc(Cl)cc3Cl)C(=O)C21 (stereo unspecified) | inactive
C[C@@H](NC(=O)C[C@@H]1CC[C@@H]2[C@H](COC[C@H](O)CN2Cc2ccc(C(F)(F)F)cc2)O1)c1ccccc1 | inactive
COc1ccc(S(=O)(=O)Nc2ccc3c(c2)C(=O)N([C@H](C)CO)C[C@H](C)[C@H](CN(C)S(=O)(=O)c2ccc(F)cc2)OCCCC[C@H](C)O3)cc1 | inactive
CCC(C)(CCNC(=O)Cc1ccccc1)c1ccccc1OC (stereo unspecified) | inactive
C[C@H]1CN([C@@H](C)CO)C(=O)Cc2cc(NC(=O)CCCCCC(=O)Nc3ccccc3N)ccc2O[C@@H]1CN(C)Cc1ccc(-c2ccccc2)cc1 | inactive
C[C@H](CO)N1C[C@H](C)[C@@H](CN(C)Cc2ccc(-c3ccccc3)cc2)Oc2ccc(NC(=O)CCCCCC(=O)Nc3ccccc3N)cc2CC1=O | inactive
C[C@H](CO)N1C[C@H](C)[C@@H](CN(C)Cc2ccc(-c3ccccc3)cc2)Oc2ccc(NC(=O)Cc3ccccc3)cc2CC1=O | inactive
Cc1noc(C)c1S(=O)(=O)Nc1ccc2c(c1)C(=O)N([C@@H](C)CO)C[C@@H](C)[C@@H](CN(C)S(=O)(=O)c1ccc(Cl)cc1)OCCCC[C@H](C)O2 | inactive
c1ccc2c(c1)CNC1(CCCCC1)C2 | inactive
COc1ccc(S(=O)(=O)Nc2ccc3c(c2)C(=O)N([C@@H](C)CO)C[C@@H](C)[C@@H](CN(C)C(=O)Nc2cccc4ccccc24)OCCCC[C@H](C)O3)cc1 | inactive
C[C@@H]1CN([C@H](C)CO)C(=O)Cc2cc(NC(=O)Nc3cccc4ccccc34)ccc2O[C@H]1CN(C)CC1CCCCC1 | inactive
COc1ccc(S(=O)(=O)Nc2cccc3c2O[C@@H](CN(C)Cc2ccc(Oc4ccccc4)cc2)[C@@H](C)CN([C@@H](C)CO)C3=O)cc1 | inactive
C[C@H]1CCCCO[C@H](CN(C)C(=O)C2CCCCC2)[C@@H](C)CN([C@@H](C)CO)C(=O)c2cc(NC(=O)NC3CCCCC3)ccc2O1 | inactive
C[C@H]1CCCCO[C@@H](CN(C)S(=O)(=O)c2ccc(Cl)cc2)[C@@H](C)CN([C@@H](C)CO)C(=O)c2cc(NS(C)(=O)=O)ccc2O1 | inactive
C[C@@H]1CN([C@H](C)CO)C(=O)Cc2cc(N(C)C)ccc2O[C@H]1CN(C)Cc1ccc(C(=O)Nc2ccccc2N)cc1 | inactive
C[C@@H]1CN([C@@H](C)CO)C(=O)c2cc(NC(=O)Nc3ccc(C(F)(F)F)cc3)ccc2O[C@H]1CN(C)Cc1ccc(C(=O)Nc2ccccc2N)cc1 | inactive
C[C@@H]1CN([C@H](C)CO)C(=O)c2cc(NC(=O)Nc3ccc(C(F)(F)F)cc3)ccc2O[C@@H]1CN(C)Cc1ccc(C(=O)Nc2ccccc2N)cc1 | inactive
C[C@H](CO)N1C[C@H](C)[C@@H](CN(C)Cc2ccc(C(=O)Nc3ccccc3N)cc2)Oc2ccc(NC(=O)Nc3ccc(C(F)(F)F)cc3)cc2C1=O | inactive
CC1=CCn2c(=O)c3ccccc3c(=O)n2C1 | inactive
CCOC(=O)c1cc2ccc(OC)c(OC)c2c(=O)s1 | inactive
COc1ccc(N(Cc2cc(=O)[nH]c3ccccc23)C(=O)c2ccco2)cc1 | inactive
Cc1ccnc2nc(C(=O)OCC(=O)c3ccccc3)nn12 | inactive
Cc1cc(C(=O)COC(=O)CN=C2NS(=O)(=O)c3ccccc32)c(C)n1CCc1ccc(Cl)cc1 | inactive
C[C@@H]1CN([C@H](C)CO)C(=O)c2cccc(NC(=O)C3CCCCC3)c2O[C@H]1CN(C)S(=O)(=O)c1ccc(Cl)cc1 | inactive

SMILES | outcome
O=C(c1cnn2c(C(F)F)cc(-c3ccccc3)nc12)N1CCc2ccccc21 | inactive
CCOC(=O)c1cc(=O)n(Cc2ccccc2C)c2ccccc12 | inactive
CCC(C)NC(=O)Cn1c(=O)n(CCCC(=O)NCc2ccccc2Cl)c(=O)c2ccccc21 (stereo unspecified) | inactive
C[C@H](CO)N1C[C@H](C)[C@H](CN(C)C(=O)Nc2cccc3ccccc23)OCCCC[C@H](C)Oc2ccc(NS(=O)(=O)c3ccc(Cl)cc3)cc2C1=O | inactive
C[C@@H]1CN([C@@H](C)CO)C(=O)c2cc(NC(=O)c3ccncc3)ccc2O[C@@H](C)CCCCO[C@@H]1CN(C)Cc1ccc(C(F)(F)F)cc1 | inactive
CC(=O)c1c(C)[nH]c(C(=O)CSc2nnc(C3CCCCC3)n2N)c1C | inactive
CC1CSc2nc3sc4c(c3c(=O)n21)CCCC4 (stereo unspecified) | inactive
COc1cc2c(N3CCOCC3)cc(O)c(CC(=O)Nc3ccccc3)c2cc1OC | inactive
O=C(Oc1ccc(C(=S)N2CCOCC2)cc1Br)c1ccccc1F | inactive
C[C@@H]1CN([C@H](C)CO)S(=O)(=O)c2ccc(/C=C/c3ccccc3)cc2O[C@@H]1CN(C)C(=O)NC1CCCC1 | inactive
COc1ccc(S(=O)(=O)Nc2ccc3c(c2)CC(=O)N([C@@H](C)CO)C[C@H](C)[C@@H](CN(C)Cc2ccc(Cl)c(Cl)c2)O3)cc1 | inactive
COC(=O)c1cn(Cc2ccc(C(F)(F)F)cc2)cc(F)c1=O | inactive
Cc1ccc(S(=O)(=O)NNC(=O)c2snnc2C)cc1 | inactive
Cc1ccc(N2N=C(C(=O)O)CCC2=O)cc1Cl | inactive
CC(C(=O)NCC1CCCO1)n1cccc1C(=O)c1ccccc1 (stereo unspecified) | inactive
C=C(C)C1CC=C(C)/C(=N/NC(=O)c2ccc(NC(=O)CC)cc2)C1 (stereo unspecified) | inactive
COc1ccc(NC(=O)c2cc(-c3cccs3)on2)cc1 | inactive
c1ccc(Nc2nc(-c3cccs3)cs2)nc1 | inactive
C/C(=N/Nc1nc(-c2ccc(Cl)cc2)cs1)c1cccs1 | inactive
Cc1cc(C(=O)Nc2ccc3c(c2)C(=O)N(C)[C@@H]2CC[C@@H](CC(=O)N[C@H](C)c4ccccc4)O[C@@H]2CO3)no1 | inactive
CCOC(=O)N1CCN(C(=O)Cc2ccsc2)CC1 | inactive
CC(C)[C@H](NS(=O)(=O)c1ccccc1)C(=O)OCC(=O)NC(=O)NC1CCCCC1 | inactive
C[C@@H]1CN([C@@H](C)CO)C(=O)c2cccc(NS(=O)(=O)c3cccs3)c2O[C@@H]1CN(C)C(=O)Nc1ccc(C(F)(F)F)cc1 | inactive
C[C@H](CO)N1C[C@H](C)[C@H](CN(C)C(=O)Nc2ccc(F)cc2)OCCCC[C@H](C)Oc2ccc(NC(=O)Cc3ccccc3)cc2C1=O | inactive
Fc1ccc(CSc2nnc(CN3CCOCC3)n2-c2ccccc2)c(Cl)c1 | inactive
COc1ccc(S(=O)(=O)Nc2ccc3c(c2)C(=O)N([C@H](C)CO)C[C@H](C)[C@H](CN(C)S(=O)(=O)c2ccc(F)cc2)OCCCC[C@@H](C)O3)cc1 | inactive

SMILES | outcome
COc1ccc(S(=O)(=O)Nc2ccc3c(c2)C(=O)N([C@@H](C)CO)C[C@@H](C)[C@@H](CN(C)S(=O)(=O)c2ccc(F)cc2)OCCCC[C@H](C)O3)cc1 | inactive
COc1ccc(S(=O)(=O)Nc2ccc3c(c2)CC(=O)N([C@@H](C)CO)C[C@H](C)[C@H](CN(C)Cc2ccc(Cl)c(Cl)c2)O3)cc1 | inactive
COc1ccc(S(=O)(=O)Nc2ccc3c(c2)CC(=O)N([C@@H](C)CO)C[C@@H](C)[C@H](CN(C)Cc2ccc(Cl)c(Cl)c2)O3)cc1 | inactive
C[C@H]1CN([C@@H](C)CO)C(=O)Cc2cc(NS(=O)(=O)c3ccc(F)cc3)ccc2O[C@H]1CN(C)Cc1ccccc1 | inactive
COc1ccc(CN(C)C[C@@H]2Oc3ccc(NS(=O)(=O)c4ccc(Cl)cc4)cc3CC(=O)N([C@H](C)CO)C[C@H]2C)cc1 | inactive
COc1ccc(CN(C)C[C@@H]2Oc3ccc(NS(=O)(=O)c4ccc(F)cc4)cc3CC(=O)N([C@H](C)CO)C[C@H]2C)cc1 | inactive
C[C@@H]1CN([C@@H](C)CO)C(=O)Cc2cc(NS(=O)(=O)c3ccc(Cl)cc3)ccc2O[C@H]1CN(C)Cc1ccc(-c2ccccc2)cc1 | inactive
COc1ccc(N=C2S/C(=C\c3cc(C)n(C)c3C)C(=O)N2CC(C)C)cc1 | inactive
COc1ccc(NC(=O)Nc2ccc3c(c2)C(=O)N([C@H](C)CO)C[C@H](C)[C@H](CN(C)Cc2ccc(C(F)(F)F)cc2)OCCCC[C@H](C)O3)cc1 | inactive
C[C@@H]1CN([C@H](C)CO)C(=O)Cc2cc(NC(=O)CCC(F)(F)F)ccc2O[C@H]1CN(C)Cc1ccc(Oc2ccccc2)cc1 | inactive
CN(C)S(=O)(=O)c1ccc(C(=O)NCCOc2ccc(F)cc2)cc1 | inactive
COc1ccc(S(=O)(=O)Nc2ccc3c(c2)C(=O)N([C@H](C)CO)C[C@H](C)[C@H](CN(C)S(=O)(=O)c2cccs2)OCCCC[C@H](C)O3)cc1 | inactive
C[C@@H]1CCCCO[C@@H](CN(C)S(C)(=O)=O)[C@H](C)CN([C@@H](C)CO)C(=O)c2cc(NS(=O)(=O)c3ccc(F)cc3)ccc2O1 | inactive
Cc1oc(C(=O)O)cc1COc1cccc2cccnc12 | inactive
c1ccc2c(c1)CCN(Cc1nnnn1Cc1ccc3c(c1)OCO3)C2 | inactive
Cc1ccc(C(O)CN2C3=NCCN3c3ccccc32)cc1 (stereo unspecified) | inactive
C[C@@H]1CN([C@H](C)CO)C(=O)Cc2cc(NC(=O)Nc3cccc4ccccc34)ccc2O[C@@H]1CN(C)S(=O)(=O)c1cccs1 | inactive
C[C@H](CO)N1C[C@H](C)[C@@H](CN(C)C(=O)Nc2ccc(F)cc2)Oc2ccc(NC(=O)Cc3cn(C)c4ccccc34)cc2CC1=O | inactive
COc1ccc(S(=O)(=O)Nc2ccc3c(c2)CC(=O)N([C@H](C)CO)C[C@H](C)[C@@H](CN(C)S(=O)(=O)c2ccc(C)cc2)O3)cc1 | inactive
C[C@H]1CN([C@@H](C)CO)C(=O)c2cc(NS(=O)(=O)c3ccc(F)cc3)ccc2O[C@@H]1CN(C)S(=O)(=O)c1ccc(F)cc1 | inactive
Cc1ccc(S(=O)(=O)Nc2ccc3c(c2)CC(=O)N([C@H](C)CO)C[C@H](C)[C@H](CN(C)S(=O)(=O)c2ccc(C)cc2)O3)cc1 | inactive
Cc1ccc(S(=O)(=O)Nc2ccc3c(c2)CC(=O)N([C@@H](C)CO)C[C@@H](C)[C@H](CN(C)S(=O)(=O)c2ccc(C)cc2)O3)cc1 | inactive
Cc1ccc(S(=O)(=O)N(C)C[C@@H]2Oc3ccc(NS(=O)(=O)c4ccc(F)cc4)cc3C(=O)N([C@H](C)CO)C[C@@H]2C)cc1 | inactive
C[C@@H]1CN([C@@H](C)CO)C(=O)Cc2cc(NC(=O)Nc3cccc4ccccc34)ccc2O[C@@H]1CN(C)S(=O)(=O)c1ccc(Cl)cc1 | inactive
